Where “and” joins values, the source holds several entries; their conditions need not be identical. Equal entries are not always repeated. Results filed as inconclusive are left out. A call without a number means that no potency is given here. Calls of active or inactive are those of the source. Calls come from the whole dose curve; as a rule, active = well fitted cell-killing curve with a large enough effect in the repeat runs; inconclusive = weak or mixed curves; inactive = no such curve, though single readings can be large or run the other way.
assay: qHTS assay to identify small molecule antagonists of the peroxisome proliferator-activated receptor delta (PPARd) signaling pathway - cell viability counter screen (AID 743213); settings: PPARd-bla HEK293H viability, CellTiter-Glo luminescence, 17 h; series mostly up to 62 µM; note: nearly all actives have a fitted effect of over 50% in size
Source text: U.S. Tox21 Program National Center for Advancing Translational Sciences [NCATS] NIH Chemical Genomics Center [NCGC] U.S. Environmental Protection Agency [EPA] National Institutes of Environmental Health Sciences [NIEHS] National Toxicology Program [NTP] U.S. Food and Drug Administration [FDA] Tox21 Assay Overview: The peroxisome proliferator-activated receptors (PPARs) are lipid-activated transcription factors of the nuclear receptor superfamily with three distinct subtypes namely PPAR alpha, PPAR delta (PPARd) and PPAR gamma. All these subtypes heterodimerizes with Retinoid X receptor (RXR) and have different physiological functions. […] To identify the compounds that inhibit PPAR-delta signaling, GeneBLAzer PPAR delta UAS-bla HEK293H cell line (Invitrogen, Carlsbad, CA, USA) containing a beta-lactamase reporter gene under the control of an Upstream Activator Sequence (UAS) was used to screen the Tox21 compound library. The cytotoxicity of the Tox21 compound library against the PPARd-bla cell line was tested in parallel by measuring the cell viability using CellTiter-Glo assay (Promega, Madison, WI) in the same wells.
Tox21 Assay Protocol Summary: PPARd-bla cells were dispensed at 3000 cells/5uL/well in 1536-well black wall/clear bottom plates using a Multidrop Combi (Thermo Fisher Scientific, Waltham, MA) dispenser. After the assay plates were incubated at 37 C and 5% CO2 for 5 h, 23 nL of compounds dissolved in DMSO, positive controls or DMSO only was transferred to the assay plate by a Pintool station (Kalypsys, San Diego, CA), followed by addition of 1ul L165041 (300 nM, final concentration in the wells). The assay plates were incubated at 37 C for 17 h, and then 1 uL of LiveBLAzerTM B/G FRET substrate was added using a Bioraptr Flying Reagent Dispenser (FRD) workstation (Beckman Coulter, Indianapolis, IN, USA). The assay plates were incubated at room temperature for 2 h and fluorescence intensity was measured by an Envision plate reader (PerkinElmer, Shelton, CT). For cell viability readout that measures cytotoxicity, 3 ul/well of CellTiter-Glo reagent was added into the assay plates using a Bioraptr FRD. After 30 min incubation at room temperature, the luminescence intensity in the plates was measured using a ViewLux plate reader (PerkinElmer).
Potency is the fitted concentration of half-maximal effect.

| SMILES | Potency |
| --- | --- |
| O=C1OC2(c3ccc(O)cc3Oc3cc(O)ccc32)c2ccc(N=C=S)cc21 | inactive |
| Fc1ccc(C(c2ccc(F)cc2)N2CCNCC2)cc1 | 15 µM (active) |
| CCCCCCCCCCCCCC[N+](C)(C)C | 21.1 µM (active) and 6.16 µM (active) |
| OC1CCC(C2CCCCC2)CC1 (stereo not given) | inactive |
| O=c1[nH]c2ccccc2n1CCCN1CCN(C(c2ccccc2)c2ccccc2)CC1 | inactive |
| CN(C)CCN1CCN(c2cccc(Cl)c2)C1=O | inactive |
| CCC(C)n1ncn(-c2ccc(N3CCN(c4ccc(OC[C@H]5CO[C@](Cn6cncn6)(c6ccc(Cl)cc6Cl)O5)cc4)CC3)cc2)c1=O (stereo not given in full) | 2.11 µM (active) |
| Cc1cc(=O)oc2cc(O)cc(O)c12 | inactive |
| CCCCC(CC)COC(=O)CCCCC(=O)OCc1ccccc1 (stereo not given) | inactive |
| C=CC(=O)Nc1cc2c(Nc3ccc(F)c(Cl)c3)ncnc2cc1OCCCN1CCOCC1 | inactive |
| CCO[C@@H]1O[C@H](C(COCc2ccccc2)OCc2ccccc2)[C@H](OCc2ccccc2)[C@H]1O (stereo not given in full) | inactive |
| CCCCOC(=O)CO | inactive |
| O=C1CCc2cc(OCCCCc3nnnn3C3CCCCC3)ccc2N1 | inactive |
| C=C(CC)C(=O)c1ccc(OCC(=O)O)c(Cl)c1Cl | inactive |
| O=C(O)Cc1ccccc1Nc1c(Cl)cccc1Cl | inactive |
| O=C1C(c2[nH]c3ccc(S(=O)(=O)O)cc3c2O)=Nc2ccc(S(=O)(=O)O)cc21 | inactive |
| NC(=S)NC(N)=S | inactive |
| Cc1cccc(C)c1NC(=O)c1ccc(N)cc1 | inactive |
| C=C(C)c1cccc(C(=C)C)c1 | inactive |
| NC(=O)c1cccc([N+](=O)[O-])c1 | inactive |

| SMILES | Potency |
| --- | --- |
| COc1ccc(-c2coc3cc(O)ccc3c2=O)cc1 | inactive |
| COc1ccc2c(c1)c(CC(=O)OC/C=C(\C)CC/C=C(\C)CCC=C(C)C)c(C)n2C(=O)c1ccc(Cl)cc1 | inactive |
| CC[N+](CC)(CC)CCOC(=O)C(C1CCCC1)C1CCCC1 | inactive |
| CC(=O)Oc1cc2c(s1)CCN(C(C(=O)C1CC1)c1ccccc1F)C2 (stereo not given) | inactive |
| Cc1cc(-n2nc3ccc(Cl)cc3n2)c(O)c(C(C)(C)C)c1 | inactive |
| CCCC1CCC(=O)CC1 | inactive |
| C#CC1(O)CC[C@H]2[C@@H]3CCC4=CCCC[C@@H]4[C@H]3CC[C@@]21C (stereo not given in full) | 26.6 µM (active) |
| COc1ccc(NC(=O)CC(C)=O)cc1 | inactive |
| COC(=O)c1ccccc1OC | inactive |
| O=C(Nc1ccc2c(O)c(N=Nc3ccc(N=Nc4ccc(S(=O)(=O)O)cc4)cc3)c(S(=O)(=O)O)cc2c1)c1ccccc1 | inactive |
| CC(C)(C)c1csc(-c2cc3cc(OCc4ccccc4CC(=O)O)ccc3o2)n1 | 30.9 µM (active) |
| COc1cc(/C=C/c2ccccc2)oc(=O)c1 | inactive |
| CCN1C(=O)c2ccccc2C1Nc1ccc(OCCN2CCCCC2)cc1 (stereo not given) | inactive |
| CC1(C)CC(O)CC(C)(C)N1 | inactive |
| FC(F)(F)c1cccc(Cl)c1 | inactive |
| CCCC(=O)OCCc1ccccc1 | inactive |
| Nc1nc(-c2ccccc2)cs1 | inactive |
| [Cu+] | inactive |
| CCCCCc1ccc(Cl)cc1 | inactive |
| CCCCCCCC | inactive |
